The text below walks through data of PubChem BioAssay (EPA / NIEHS).

Several values for one entry are separate records, joined by “and”; a condition that tells them apart may be missing. Identical values can stand only once. Results filed as inconclusive are left out. Activity calls are given as the source filed them. Rule for the calls, unless noted: active = hit-call score of the fitted dose curve at least 0.9, where 1 is the maximum; inactive = score below 0.9.

Assay [1] concerns Brachyury (BRA) Protein Expression, TBXT (gene 6862). Briefly: CCTE_Deisenroth_DEVTOX-GLR_Endo_BRA: CCTE's DevTox GLR-Endo Assay Evaluation of Brachyury (BRA) Protein Expression, Deisenroth Lab (AID 2284417). Put shortly:
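RUES2-GLR human pluripotent cells, seeded 24 h, then differentiated 48 h in defined media with two chemical exposures 24 h apart (10-point series, 1 nM - 200 uM). Fixed, nuclear-stained, imaged; endpoint is percent BRA+ cells minus 0.2% DMSO control.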

Assay [2] can be described thus: CCTE_Deisenroth_DEVTOX-GLR_Endo_CellCount: Viability Assessment in CCTE's DevTox GLR-Endo Assay, Deisenroth Lab (AID 2284420). An outline of the steps:
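Nuclei counted by fluorescence microscopy as a surrogate for cell number, expressed as percent change relative to 0.2% DMSO control. Human RUES2-GLR cells, 48 h differentiation, dosed twice; 1 nM - 200 uM series.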

Assay [3] relates to SRY-box transcription factor 17 (SOX17) Protein Expression, Deisenroth Lab, SOX17 (gene 64321). The assay can be described thus: CCTE_Deisenroth_DEVTOX-GLR_Pluri_SOX17: CCTE's DevTox GLR-Pluri Assay Evaluation of SRY-box transcription factor 17 (SOX17) Protein Expression, Deisenroth Lab (AID 2284427; active = hit-call score of the fitted dose curve at least 0.9, where 1 is the maximum). Put shortly: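 Readout: percent SOX17+ cells (SOX17+ count/cell count) by high-content imaging of an inducible fluorescent reporter, corrected for 0.2% DMSO solvent control. RUES2-GLR cells, 48 h differentiation, dosed twice at 24 h intervals, 1 nM - 200 uM.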

In assay [4] the test system is SRY-box transcription factor 2 (SOX2) Protein Expression, Deisenroth Lab, SOX2 (gene 6657). The assay can be described thus: CCTE_Deisenroth_DEVTOX-GLR_Pluri_SOX2: CCTE's DevTox GLR-Pluri Assay Evaluation of SRY-box transcription factor 2 (SOX2) Protein Expression, Deisenroth Lab (AID 2284428). An outline of the steps:
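RUES2-GLR (human pluripotent), 48 h post-dosing, 2 exposures q24h, 1 nM–200 uM 10-pt. Fixed, nuclear dye, high-content imaging 5 fields/well. Endpoint: % SOX2+ cells (SOX2+/total count) vs 0.2% DMSO; n≥4.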

Assay [5] relates to Brachyury (BRA) Protein Expression, Deisenroth Lab, TBXT (gene 6862). The assay can be described thus: CCTE_Deisenroth_DEVTOX-GLR_Pluri_BRA: CCTE's DevTox GLR-Pluri Assay Evaluation of Brachyury (BRA) Protein Expression, Deisenroth Lab (AID 2284429; active = hit-call score of the fitted dose curve at least 0.9, where 1 is the maximum). Put shortly: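 An inducible fluorescent BRA reporter in RUES2-GLR cells tracks mesoderm differentiation. Compounds (10 concentrations, 1 nM - 200 uM) are dosed twice within a 48-h differentiation. The endpoint subtracts the 0.2% DMSO control from percent BRA+ cells.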

Assay [6] can be described thus: CCTE_Deisenroth_DEVTOX-GLR_Pluri_CellCount: Viability Assessment in CCTE's DevTox GLR-Pluri Assay Evaluation of Total Cell Counts, Deisenroth Lab (AID 2284430). An outline of the steps:
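RUES2-GLR human pluripotent cells, seeded 24 h, then differentiated 48 h with two chemical exposures 24 h apart; 10-point series 1 nM - 200 uM. Fixed, nuclear-stained, imaged (5 fields/well); nuclei count as % change vs 0.2% DMSO.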

The test system of a further assay is TTR (gene 7276). The assay can be described thus: CCTE_GLTED_hTTR_0.125uM: CCTE's human Transthyretin (hTTR) Inhibition Assay, with 0.125uM TTR, Great Lakes Toxicology and Ecology Division (GLTED) Lab (AID 2284431).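 Note: hits lower the fluorescence signal relative to DMSO baseline.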 An outline of the steps:
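TTR 0.125uM + test chemical, 2 h; ANSA probe displacement; ex 380/em 475 fluorescence; signal loss vs DMSO control.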

A short description of assay [7]: CCTE_Padilla_ZF_Score.Any: CCTE's 144 Hour Post-fertilization zebrafish Assay Score for Any Mortality or Malformation, Padilla Lab (AID 2284416). An outline of the steps:
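Wild-type zebrafish embryos with chorions, one per well in 10% Hanks' from 6–8 hpf, dosed in sealed plates at 26 C, 14:10 h light:dark; rinsed at 5 dpf; blinded scoring at 6 dpf for death or malformation, versus DMSO.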

For `CC(O)CO` (centres undefined), the result in assay [1], in assay [2], in assay [3], in assay [4], in assay [5] and in assay [6] was inactive. On to `O=[N+]([O-])c1ccc(O)cc1`, for which the AC50 with TTR (gene 7276) was 6.47 µM (active) and 8.54 µM (active). On the same count and under the same terms, for `NC(=O)N(O)[C@@H]1C=C[C@H](Oc2cccc(Oc3ccc(F)cc3)c2)C1` the value was 0.439 µM (active); for `O=C(O)c1ccccc1C(c1ccc(O)cc1)c1ccc(O)cc1`, 3.04 µM (active). For the molecule `CC1=C(/C=C/C(C)=C/C=C/C(C)=C/C(=O)O)C(C)(C)CCC1`, the half-maximal activity concentration (AC50) in assay [1] was 8.08 µM (active); in assay [2], 4.43 µM (active); in assay [3], 14.1 µM (active); in assay [4] it was 0.576 µM (active); in assay [5], 12 µM (active).

As for `OCCC(F)(F)C(F)(F)C(F)(F)C(F)(F)C(F)(F)C(F)(F)F`, the half-maximal activity concentration (AC50) in assay [7] was 28.6 µM (active).

As to `NCC(F)(F)C(F)(F)C(F)(F)C(F)(F)C(F)(F)C(F)(F)C(F)(F)F`, the molecule was called inactive in assay [7].

In the case of `CC(C)(C)c1ccc(O)c(C(C)(C)C)c1`, in the assay with TTR (gene 7276), the AC50 is 9.98 µM (active). On the same count and under the same terms, for `CCCCCCCCC(=O)O` the value was 12.4 µM (active).

In the case of `FC(F)(I)C(F)(F)C(F)(F)C(F)(F)C(F)(F)C(F)(F)I`, the AC50 in assay [7] was 10 µM (active) and 3.34 µM (active). For `CCCOC(=O)c1ccc(O)cc1`, the AC50 in the assay with TTR (gene 7276) is 5.01 µM (active).

Turning to `CC[C@H](c1ccc(O)cc1)[C@@H](CC)c1ccc(O)cc1`, the AC50 in the assay with TTR (gene 7276) was 0.132 µM (active).

On to `C=C(C)C(=O)OCCC(F)(F)C(F)(F)C(F)(F)C(F)(F)C(F)(F)C(F)(F)F`, for which the molecule was called inactive in assay [7]. Consider `CCc1ccc(CCOc2ccc(CC3SC(=O)NC3=O)cc2)nc1` (centres undefined), for which the AC50 with TTR (gene 7276) is 0.392 µM (active). On to `C[C@@H]1C[C@H]2[C@@H]3CCC4=CC(=O)C=C[C@]4(C)[C@@]3(F)[C@@H](O)C[C@]2(C)[C@@]1(O)C(=O)COP(=O)(O)O`, for which the call in assay [1], in assay [2], in assay [3], in assay [4], in assay [5] and in assay [6] was inactive.
